Experiment [1] addresses Lysosomal acid glucosylceramidase (Homo sapiens) (UniProt P04062). The experiment is described as follows: Glucocerebrosidase-p2 (AID 348; in the data active = potency below about 10 µM; note: potency is the fitted concentration of half-maximal effect). Particulars: purified GBA, blue fluorogenic substrate, 40 min. A digest of the protocol: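 Normal human glucocerebrosidase (0.2 nM) with blue fluorogenic substrate (80 uM final) in citrate/phosphate pH 5.9 with 10mM sodium taurocholate, 0.01% tween-20; 40 min RT, NaOH/glycine stop; fluorescence Ex 365/Em 440; AC50 from a titration from 0.6 nM upwards.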

Experiment [2] in a line: AP1 Signaling Pathway (AID 357; active = well fitted curve in either direction with a large enough effect, not every such curve was filed as active;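 note: ME-180 reporter cells stimulated with EGF at its EC50 level; % is set by controls: 0 for no effect and ±100 for the full control effect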). Particulars: ME-180 AP-1-bla reporter, EGF-induced, beta-lactamase ratio, 5 h; at 7.69 µM (top of the series) unless noted. A digest of the protocol:
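AP-1-bla ME-180 cells, Opti-MEM + 0.5% dialyzed FBS, plated overnight 37 °C. Cpd titration + EC50 EGF, 5 h 37 °C. CCF4 2.5 h RT; ex 405, em 460/530 ratio → %activity, AC50.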

The target in experiment [3] is Cytochrome P450 1A2 (Homo sapiens) (UniProt P05177). Briefly: p450-cyp1a2 (AID 410; calls by dose curve; note: potency is the fitted concentration of half-maximal effect). Conditions: recombinant CYP1A2, luciferin-ME demethylation, luminescence; series mostly up to 57 µM. The essentials:
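Read-out is luminescence from luciferin produced by CYP1A2 demethylation of Luciferin-ME (100uM, at Km). Detection reagent stopped the 60 min NADPH-dependent reaction; signals were normalized to 57 uM furafylline.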

Experiment [4] can be described thus: NFAT Signaling Pathway (AID 444; active = well fitted curve in either direction with a large enough effect, not every such curve was filed as active;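 note: carbachol stimulus at about its EC50 of 1 µM final; % is set by controls: 0 for no effect and ±100 for the full control effect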). Conditions: Jurkat NFAT-bla M1, carbachol, beta-lactamase ratio, 5 h; at 7.69 µM (top of the series) unless noted. The essentials:
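Read-out: CCF4 FRET ratio (460 nm/530 nm) after 1 h RT dye loading, used for %activity and AC50 from titration series. Cells: Jurkat NFAT-β-lactamase/M1 line, treated with compound plus 1 uM carbachol for 5 h, 37 °C.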

Experiment [5] is described as follows: Stat Signaling Pathway (AID 446; active = well fitted curve in either direction with a large enough effect, not every such curve was filed as active;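 note: ME-180 cervical cancer cells given 40 pM IL-6 alongside compound; SIE-controlled beta-lactamase reporter measured as 460/530 nm FRET emission ratio; % is set by controls: 0 for no effect and ±100 for the full control effect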). Conditions: ME-180 (cervical carcinoma) SIE beta-lactamase reporter, IL-6 stimulated, 5 h; at 7.69 µM (top of the series) unless noted. A digest of the protocol: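 Normalization used AC90 stimulation (300 pM IL-6) and AC90 inhibition (125 nM pan-JAK inhibitor at 40 pM IL-6). The underlying signal is SIE-driven beta-lactamase in ME-180 cells after 5 h IL-6 exposure with compound.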

For experiment [6], the target named is Glucocorticoid receptor (Homo sapiens) (UniProt P04150). The experiment is described as follows: GR-GFP Redistribution (AID 450;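 active = compounds whose dose series gives a full or clear partial fitted curve of increased nuclear translocation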; note: potency is the fitted concentration of half-maximal effect). Particulars: U2OS GR-GFP nuclear translocation, laser cytometry, 2 h.
Glucocorticoid receptor (Homo sapiens), sequence (P04150 whole entry, looked up): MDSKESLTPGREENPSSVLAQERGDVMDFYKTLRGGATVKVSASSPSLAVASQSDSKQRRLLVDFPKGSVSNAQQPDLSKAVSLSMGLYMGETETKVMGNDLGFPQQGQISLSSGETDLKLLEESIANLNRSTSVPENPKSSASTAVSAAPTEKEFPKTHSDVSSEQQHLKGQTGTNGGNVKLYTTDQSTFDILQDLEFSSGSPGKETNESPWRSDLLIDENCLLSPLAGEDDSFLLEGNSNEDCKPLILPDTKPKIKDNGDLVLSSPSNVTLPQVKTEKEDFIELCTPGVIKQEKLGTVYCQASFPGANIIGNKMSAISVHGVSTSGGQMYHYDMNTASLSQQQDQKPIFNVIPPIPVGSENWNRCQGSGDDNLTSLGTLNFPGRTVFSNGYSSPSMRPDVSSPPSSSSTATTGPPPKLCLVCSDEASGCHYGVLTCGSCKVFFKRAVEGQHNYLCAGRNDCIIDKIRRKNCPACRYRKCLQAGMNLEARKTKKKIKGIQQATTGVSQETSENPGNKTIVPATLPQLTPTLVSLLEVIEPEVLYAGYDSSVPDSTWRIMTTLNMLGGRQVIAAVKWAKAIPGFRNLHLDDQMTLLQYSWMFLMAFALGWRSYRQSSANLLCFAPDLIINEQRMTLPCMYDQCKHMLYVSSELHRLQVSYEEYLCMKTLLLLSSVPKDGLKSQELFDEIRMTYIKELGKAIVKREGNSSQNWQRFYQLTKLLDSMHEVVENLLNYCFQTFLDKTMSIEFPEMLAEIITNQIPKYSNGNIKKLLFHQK
The target is the same in experiment [7]. The experiment is described as follows: GR-EFC Redistribution (AID 451; calls by dose curve; note: potency is the fitted concentration of half-maximal effect). Conditions: CHO-K1 GR-EFC translocation, beta-gal luminescence, 2 h. A digest of the protocol:
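Translocation of GR-ED fusion to nuclear EA restores b-gal, read by luminescence after 1 h room-temperature detection. Engineered CHO-K1 biosensor cells, 1,000/well, exposed 2 h at 37 C to titrations up to 46 uM final.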

For experiment [8], the target named is Mitogen-activated protein kinase 10 (Mus musculus) (UniProt Q61831). Briefly: JNK3 AlphaScreen Assay (AID 530; active = well fitted curve in either direction with a large enough effect, not every such curve was filed as active;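 note: kinase came from lysate of stimulated human HepG2 cells; signal reports phosphorylation of biotinylated GST-cJun 1-79 at Ser73 with 10 µM ATP; % is set by controls: 0 for no effect and ±100 for the full control effect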). Conditions: JNK3 lysate, c-Jun phosphorylation; series mostly up to 57.1 µM. The essentials: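 Kinase buffer: 20 mM Tris-HCl pH 7.6, 10 mM MgCl2, 1 mM DTT, 0.1 mM Na3VO4, 0.01% Tween-20; ATP 10 uM. Substrate biotin-GST-cJun(1-79), enzyme from activated HepG2 lysates. Detection by Ser73 phospho-antibody AlphaScreen.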

Experiment [9] concerns the target 3',5'-cyclic-AMP phosphodiesterase 4B (Homo sapiens) (UniProt Q07343). Briefly: qHTS Assay for Inhibitors of PDE-IV (AID 607; active = well fitted activation curve with a large enough effect in the main read-out, with a control signal flat, not every such curve was filed as active; note: % of control where 0% means no effect). Particulars: HEK293 ACTOne CNG channel cells, membrane potential fluorescence; series mostly up to 22.9 µM. The essentials:
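HEK293 ACTOne cells with CNG channel (1000/well), endogenous PDE4; membrane potential dye, compounds up to 22.9 uM final. Fluorescence Ex 535/Em 590; RO 20-1724 (100 uM final) as reference.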

In experiment [10] the target is Cytochrome P450 3A4 (Homo sapiens) (UniProt P08684). The experiment is described as follows: qHTS Assay for Activators of Cytochrome P450 3A4 (AID 885). Note: nearly all actives have a fitted effect of over 65% in size. Note: potency is the fitted concentration of half-maximal effect. Conditions: recombinant CYP3A4, Luciferin-PPXE luminescence, 60 min; series mostly up to 57.1 µM. The essentials:
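Human CYP3A4 dealkylates Luciferin-PPXE to luciferin, which luciferase detection converts to light. Substrate was at its KM (25uM), buffer 200mM KPO4, reaction 60 min at RT.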
(Quantitative high-throughput screening tests each substance at several concentrations.)

The nature of experiment [11]: qHTS Assay for Lipid Storage Modulators (AID 1519; calls by dose curve). Conditions: Drosophila S3 cells, BODIPY lipid droplet/cell ratio, laser cytometry, cells loaded with oleic acid; for activity change, negative = inhibition: at 57.5 µM (top of the series). A digest of the protocol:
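Cells seeded at 5,000 per well were treated with compounds over a concentration series and loaded with oleic acid (400 uM, as added). Lipid droplet fluorescence (488 nm excitation, 500-530 nm channel) was read by laser-scanning cytometry and normalized to 20 uM Triacsin C.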

The target of experiment [12] is Dual specificity protein kinase CLK4 (Homo sapiens) (UniProt Q9HAZ1). The experiment is described as follows: qHTS Assay for Inhibitors of CDC-like Kinase 4 (Kinase-Glo Assay) (AID 1770). Note: % is set by controls: 0 for no effect and ±100 for the full control effect; nearly all actives have a fitted effect of over 65% in size. Conditions: recombinant Clk4, Kinase-Glo ATP depletion luminescence; series mostly up to 66.7 µM. A digest of the protocol: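 Readout: Kinase-Glo luminescence from ATP left after a 4.5 h room-temperature reaction of 25 nM Clk4 with 100 uM RS peptide and 1 uM ATP (final). Buffer: 25 mM Tris pH 7.5, 10 mM MgCl2.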
Dual specificity protein kinase CLK4 (Homo sapiens), sequence (Q9HAZ1 whole entry, looked up): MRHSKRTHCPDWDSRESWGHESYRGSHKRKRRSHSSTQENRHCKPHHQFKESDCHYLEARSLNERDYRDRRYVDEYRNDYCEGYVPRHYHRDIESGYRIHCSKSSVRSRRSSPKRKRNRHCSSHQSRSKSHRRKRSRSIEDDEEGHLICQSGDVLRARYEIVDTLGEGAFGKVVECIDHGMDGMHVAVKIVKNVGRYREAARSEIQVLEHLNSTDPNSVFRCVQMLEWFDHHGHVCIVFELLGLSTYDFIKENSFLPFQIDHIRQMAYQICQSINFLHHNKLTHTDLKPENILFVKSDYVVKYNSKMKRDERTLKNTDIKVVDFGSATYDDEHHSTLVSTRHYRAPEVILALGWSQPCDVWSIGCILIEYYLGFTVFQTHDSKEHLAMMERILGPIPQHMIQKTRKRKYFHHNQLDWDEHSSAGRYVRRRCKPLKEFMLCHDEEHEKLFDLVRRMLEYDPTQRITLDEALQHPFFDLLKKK

Experiment [13] has the same target. The experiment is described as follows: qHTS Assay for Inhibitors of CDC-like Kinase 4 (ADP-Glo Assay) (AID 1771). Note: % is set by controls: 0 for no effect and ±100 for the full control effect; nearly all actives have a fitted effect of over 70% in size. Conditions: recombinant CLK4, ADP-Glo luminescence; series mostly up to 80 µM. A digest of the protocol:
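In this ADP-Glo format, 1 uM ATP and 100 uM RS peptide served as substrates for 25 nM Clk4 in Mg2+/EGTA/DTT/Triton buffer; reactions ran 1 hr at room temperature before luminescent ADP quantification.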

Experiment [14] has the same target. The experiment is described as follows: qHTS Assay for Inhibitors of CDC-like Kinase 4 (ADP-FP Assay) (AID 1795).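 Note: recombinant human CLK4 phosphorylating RS repeat peptide at 1 µM ATP; % is set by controls: 0 for no effect and ±100 for the full control effect; nearly all actives have a fitted effect of over 60% in size.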 Conditions: Transcreener ADP fluorescence polarization; series mostly up to 50 µM. A digest of the protocol: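 FP readout: Orange Transcreener ADP2 tracer (4 nM) plus ADP antibody, read after 30 min at room temperature. Kinase step: 6.25 nM Clk4, 100 uM RS peptide, 1 uM ATP, pH 7.5, 1 h.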

The target in experiment [15] is Ubiquitin carboxyl-terminal hydrolase 1 (Homo sapiens) (UniProt O94782). Briefly: Inhibitors of USP1/UAF1: Pilot qHTS (AID 504865).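 Note: rhodamine fluorescence freed from ubiquitin-rhodamine substrate followed over time; top concentration of the series differs between compounds; % is set by controls: 0 for no effect and ±100 for the full control effect; nearly all actives have a fitted effect of over 35% in size.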 Particulars: purified USP1/UAF1, Ub-rhodamine cleavage fluorescence; series mostly up to 54.9 µM. A digest of the protocol: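 1nM USP1/UAF1 + cpd, 15 min RT; start w/ Ub-Rho 150nM final; kinetic FL 480/540 nm, 6 reads q60 s. Buffer 50mM HEPES pH 7.8, 0.5mM EDTA, 1mM TCEP, 0.01% Tween-20, 0.1 mg/ml BSA.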
Ubiquitin carboxyl-terminal hydrolase 1 (Homo sapiens), sequence (O94782 whole entry, looked up): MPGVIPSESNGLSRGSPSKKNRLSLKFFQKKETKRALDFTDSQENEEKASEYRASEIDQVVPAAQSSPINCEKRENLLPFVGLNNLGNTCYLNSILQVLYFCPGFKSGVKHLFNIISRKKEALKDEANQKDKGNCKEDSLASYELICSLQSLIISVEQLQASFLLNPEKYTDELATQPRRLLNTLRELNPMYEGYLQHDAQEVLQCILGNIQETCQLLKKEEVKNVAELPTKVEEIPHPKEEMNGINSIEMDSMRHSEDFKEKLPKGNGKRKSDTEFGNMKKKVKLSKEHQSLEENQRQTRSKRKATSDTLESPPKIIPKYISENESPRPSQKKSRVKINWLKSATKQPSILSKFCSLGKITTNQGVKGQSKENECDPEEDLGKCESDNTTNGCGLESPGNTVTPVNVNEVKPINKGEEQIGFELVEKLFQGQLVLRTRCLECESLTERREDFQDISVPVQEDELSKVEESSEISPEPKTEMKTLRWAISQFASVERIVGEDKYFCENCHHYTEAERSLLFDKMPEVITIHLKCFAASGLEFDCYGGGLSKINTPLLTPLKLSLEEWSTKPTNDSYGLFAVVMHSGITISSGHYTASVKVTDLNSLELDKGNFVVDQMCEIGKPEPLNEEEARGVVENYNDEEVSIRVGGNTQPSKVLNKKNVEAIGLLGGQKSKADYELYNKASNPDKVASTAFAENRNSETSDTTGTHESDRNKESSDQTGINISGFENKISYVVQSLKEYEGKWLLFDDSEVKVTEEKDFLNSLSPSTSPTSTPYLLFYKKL

Experiment [16] is described as follows: Primary qHTS for small molecule stabilizers of the endoplasmic reticulum resident proteome: Secreted ER Calcium Modulated Protein (SERCaMP) assay (AID 1508630). Note: % is set by controls: 0 for no effect and ±100 for the full control effect. Particulars: SH-SY5Y GLuc-SERCaMP (Gaussia luciferase released on ER calcium loss) secretion, thapsigargin, luminescence; series mostly up to 38.4 µM. The essentials: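 The SH-SY5Y reporter protocol was run at 3 concentrations up to 38.3 uM (primary) or 11 concentrations (follow-up): 16 h compound, 100 nM thapsigargin for 4 h, then extracellular luciferase luminescence.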

Experiment [17] deals with Cytochrome P450 3A4 (Homo sapiens) (UniProt P08684). Briefly: qHTS Assay for Inhibitors and Substrates of Cytochrome P450 3A4 (AID 884). Note: % is set by controls: 0 for no effect and ±100 for the full control effect; nearly all actives have a fitted effect of over 50% in size. Conditions: recombinant CYP3A4, Luciferin-PPXE luminescence; series mostly up to 57.1 µM. A digest of the protocol:
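Luminescent readout of luciferin produced by CYP3A4 (20 nM) dealkylation of Luciferin-PPXE, 25 uM (its KM). NADPH-driven reaction ran 60 min at RT after 10 min compound preincubation; data scaled to 57 uM ketoconazole as 100% inhibition.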

Where [18] appears, read: measured here: cell count channel max response.
The mark [19] stands for this setting: measured here: lipid channel max response.

Records with an inconclusive call do not appear. Activity calls are given as the source filed them. Unless noted, calls come from the whole dose curve; as a rule, active = well fitted curve in the direction sought with a large enough effect; inconclusive = small, poorly fitted or top-dose-only effect, or another doubt; inactive = no such curve, though single readings can be large; an effect the other way counts as inactive or inconclusive. Where only a bound is given, the exact number is not on record here.

Cytochrome P450 1A2 (Homo sapiens), sequence (P05177 whole entry, looked up): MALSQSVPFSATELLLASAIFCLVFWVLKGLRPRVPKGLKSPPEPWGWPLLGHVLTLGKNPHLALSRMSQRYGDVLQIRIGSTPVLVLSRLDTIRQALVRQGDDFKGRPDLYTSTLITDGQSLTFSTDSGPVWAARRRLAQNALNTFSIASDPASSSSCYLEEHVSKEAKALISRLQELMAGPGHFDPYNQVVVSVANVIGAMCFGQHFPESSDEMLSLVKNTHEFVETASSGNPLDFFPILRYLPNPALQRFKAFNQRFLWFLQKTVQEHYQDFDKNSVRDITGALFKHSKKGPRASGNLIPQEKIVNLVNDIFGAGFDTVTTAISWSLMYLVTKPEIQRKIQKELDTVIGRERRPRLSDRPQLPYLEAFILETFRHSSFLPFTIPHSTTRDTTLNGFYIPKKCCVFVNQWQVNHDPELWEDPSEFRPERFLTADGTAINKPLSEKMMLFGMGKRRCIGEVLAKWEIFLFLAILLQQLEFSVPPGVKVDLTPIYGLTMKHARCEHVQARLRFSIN
3',5'-cyclic-AMP phosphodiesterase 4B (Homo sapiens), sequence (Q07343 whole entry, looked up): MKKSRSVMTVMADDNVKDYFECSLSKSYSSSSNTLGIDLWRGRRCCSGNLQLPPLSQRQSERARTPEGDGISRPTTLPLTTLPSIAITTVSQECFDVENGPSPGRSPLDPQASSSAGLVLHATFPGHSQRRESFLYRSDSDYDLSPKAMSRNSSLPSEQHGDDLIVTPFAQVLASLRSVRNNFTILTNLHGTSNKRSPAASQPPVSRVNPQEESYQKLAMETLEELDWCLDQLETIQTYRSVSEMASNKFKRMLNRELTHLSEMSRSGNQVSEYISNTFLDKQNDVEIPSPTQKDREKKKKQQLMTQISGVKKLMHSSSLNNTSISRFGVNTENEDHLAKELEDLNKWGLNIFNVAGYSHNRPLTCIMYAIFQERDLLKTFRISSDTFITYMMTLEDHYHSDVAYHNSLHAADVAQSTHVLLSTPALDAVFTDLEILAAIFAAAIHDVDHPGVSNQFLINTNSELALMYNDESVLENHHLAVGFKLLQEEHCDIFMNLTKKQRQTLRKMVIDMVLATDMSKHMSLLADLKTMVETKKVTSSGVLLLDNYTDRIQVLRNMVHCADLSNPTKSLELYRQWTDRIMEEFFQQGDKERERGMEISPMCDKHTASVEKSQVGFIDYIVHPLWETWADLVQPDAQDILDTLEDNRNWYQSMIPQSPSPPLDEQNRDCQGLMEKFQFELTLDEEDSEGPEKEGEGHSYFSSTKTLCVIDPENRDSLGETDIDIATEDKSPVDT
Cytochrome P450 3A4 (Homo sapiens), sequence (P08684 whole entry, looked up): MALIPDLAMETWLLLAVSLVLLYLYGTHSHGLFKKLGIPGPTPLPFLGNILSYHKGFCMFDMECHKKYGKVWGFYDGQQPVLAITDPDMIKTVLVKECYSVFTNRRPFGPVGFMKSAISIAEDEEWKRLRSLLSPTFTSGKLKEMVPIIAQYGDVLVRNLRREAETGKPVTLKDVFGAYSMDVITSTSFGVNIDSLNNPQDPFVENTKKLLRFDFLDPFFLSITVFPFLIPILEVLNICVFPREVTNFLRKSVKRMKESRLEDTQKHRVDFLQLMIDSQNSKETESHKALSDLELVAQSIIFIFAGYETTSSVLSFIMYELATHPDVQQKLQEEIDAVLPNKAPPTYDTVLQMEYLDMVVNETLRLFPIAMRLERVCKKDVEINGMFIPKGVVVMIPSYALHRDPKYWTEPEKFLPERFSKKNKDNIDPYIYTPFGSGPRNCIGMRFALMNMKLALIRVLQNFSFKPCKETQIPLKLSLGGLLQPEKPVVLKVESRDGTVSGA
Lysosomal acid glucosylceramidase (Homo sapiens), sequence (P04062 whole entry, looked up): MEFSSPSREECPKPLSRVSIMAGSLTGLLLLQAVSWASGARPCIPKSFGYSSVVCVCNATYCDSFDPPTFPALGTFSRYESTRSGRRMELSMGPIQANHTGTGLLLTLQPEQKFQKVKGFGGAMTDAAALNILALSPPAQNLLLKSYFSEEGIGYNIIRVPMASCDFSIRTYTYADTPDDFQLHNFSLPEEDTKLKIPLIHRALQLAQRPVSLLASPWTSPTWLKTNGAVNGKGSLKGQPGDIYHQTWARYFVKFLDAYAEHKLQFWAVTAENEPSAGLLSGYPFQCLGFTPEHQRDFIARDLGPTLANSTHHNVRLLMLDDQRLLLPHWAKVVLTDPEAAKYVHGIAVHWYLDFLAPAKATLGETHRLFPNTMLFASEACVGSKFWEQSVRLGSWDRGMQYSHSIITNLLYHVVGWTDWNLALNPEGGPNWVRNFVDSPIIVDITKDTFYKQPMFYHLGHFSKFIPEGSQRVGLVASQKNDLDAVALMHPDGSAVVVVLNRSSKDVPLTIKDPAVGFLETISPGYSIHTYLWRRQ

Take `COc1ncc2nc(C)c(=O)n(C3CC3)c2n1`: the Potency is > 11.4 µM (inactive) in experiment [1], 3.98 µM (active) in experiment [3], > 9.22 µM (inactive) in experiment [6] and > 46 µM (inactive) in experiment [7]. The activity change, negative = inhibition in experiment [2] was -5.11% (inactive); in [4] it was -4.48% (inactive); in [11], 4.19% (inactive). Besides, the activity, negative = inhibition in experiment [5] is -11.2% (inactive). Also, the call in experiment [8] was inactive. Moreover, the Potency entry in experiment [9], in [10], in [12], in [13], in experiment [14] and in experiment [15] was “inactive” throughout. The Potency result in [16] is “inactive”. Besides, the results for the max response in experiment [11] (setting [18]) and in experiment [11] (setting [19]) were 28.7% and 29.7%, respectively.

On to `CNc1cc(-c2ccccc2CN(C)C)ncn1`, for which the Potency in experiment [1] is > 11.4 µM (inactive); in experiment [3], 31.6 µM (active); in experiment [6] it was > 46 µM (inactive); in [7], > 46 µM (inactive). Further, the activity change, negative = inhibition was 6.89% (inactive) in experiment [2], -0.773% (inactive) in experiment [4] and 2.26% (inactive) in [11]. For the same molecule, in experiment [5], the activity, negative = inhibition is -3.02% (inactive). In addition, the call in experiment [8] was inactive. Besides, the Potency result in [9], in [12], in experiment [13], in [14], in experiment [15] and in [16] was “inactive” in each case. Further, the results for the max response in [11] (setting [18]) and in [11] (setting [19]) were 7.6% and 8.03%, respectively.

`COCCNc1nc(-c2ccccc2OC)nc2ccccc12`: the Potency in experiment [1] is > 2.29 µM (inactive); in experiment [3], 0.794 µM (active); in [6] it was > 46 µM (inactive); in [7] it was > 46 µM (inactive). Besides, the activity change, negative = inhibition was 12.5% (inactive) in experiment [2], 8.54% (inactive) in experiment [4] and 6.78% (inactive) in [11]. Further, the activity, negative = inhibition in experiment [5] is 7.08% (inactive). For the same molecule, in experiment [8], the result was inactive. The Potency result in experiment [9], in experiment [10], in experiment [12], in experiment [13], in experiment [14] and in experiment [15] was “inactive” each time. In experiment [16], the Potency result was “inactive”. For the same molecule, the max response in [11] (setting [18]) came to 15.3%; in [11] (setting [19]), 15.6%.

`CNc1cc(-c2ccccc2C(F)(F)F)ncn1`: the Potency was > 11.4 µM (inactive) in experiment [1]; 15.8 µM (active) in experiment [3]; > 46 µM (inactive) in experiment [6]; > 46 µM (inactive) in [7]; 15.8 µM (active) in experiment [10]. Also, the activity change, negative = inhibition in experiment [2] is 4.62% (inactive); in [4], 1.13% (inactive); in experiment [11], 1.87% (inactive). In experiment [5], the activity, negative = inhibition is 7.97% (inactive). Further, the call in experiment [8] was inactive. Besides, the Potency result in experiment [9], in experiment [17], in [12], in experiment [13], in experiment [14] and in [15] was “inactive” in each case. The Potency entry in experiment [16] is “inactive”. Besides, the max response amounted to 21.4% in experiment [11] (setting [18]) and 21.2% in experiment [11] (setting [19]).

For the molecule `Cn1cc(-c2nc3cnc(N4CCNCC4)nc3n(C)c2=O)c2ccccc21`, the Potency in [1] is > 11.4 µM (inactive); in experiment [3], 15.8 µM (active); in experiment [6] it was > 9.22 µM (inactive); in experiment [7], > 46 µM (inactive). Also, the results for the activity change, negative = inhibition in experiment [2], in experiment [4] and in experiment [11] were 4.46% (inactive), 6.17% (inactive) and 6.84% (inactive), respectively. Besides, the activity, negative = inhibition in experiment [5] is 25.8% (inactive). The molecule was called inactive in [8]. Also, the Potency entry in experiment [9], in [10], in [12], in [13], in experiment [14] and in [15] was “inactive” throughout. The Potency entry in experiment [16] is “inactive”. Further, the max response in [11] (setting [18]) was 11.6%; in experiment [11] (setting [19]) it was 17.7%.

(Values after PubChem BioAssay (NCATS).)
